Results reported in ChEMBL document CHEMBL3988442, “University of Dundee, Small-Polar-MMV Screening Library” (2021).

These compounds were tested against Shiga toxin 2 (Escherichia coli O157:H7) (UniProt P09385+P09386) (assay: E. coli 0.157:H7 Shiga Toxin SOP - stx2 screening assay). Conditions: 30 µM.
Type: functional
Parameters: scale not given: direction of the effect not stated beside the values
With Cc1cc(C(=O)NCCn2nc3ccccn3c2=O)[nH]n1 the Percent Effect was -43.7%. Cc1ncsc1C(=O)NCCSCc1cccs1 showed a Percent Effect of -24.7%. COc1ccc(CN(C)C(=O)CCC(=O)c2cccs2)c(OC)c1OC showed a Percent Effect of 0.732%. Compound Fc1ccc(-c2cnc(CN3CCCC3Cn3cccn3)o2)cc1 (stereo not given) has a Percent Effect of 8.21%. In the case of O=C(NS(=O)(=O)c1cc(Cl)sc1Cl)c1cccc2c1OCCO2, the Percent Effect is reported as -6.84%. Compound O=C(Cn1ccnc1)N1C[C@@H]2CC[C@H](Oc3ccccc3Cl)[C@@H]2C1 has a Percent Effect of 13.9%. CC(C)N1CCN(C(=O)Nc2cnn(CC(N)=O)c2)CC1 showed a Percent Effect of -11.9%. CC(O)CN1CCN(C(=O)c2cccc(CC#N)c2)CC1 (stereo not given) gave a Percent Effect of -54.8%. COCC1CC2(CCN(Cc3cnn(C)c3)CC2)CN1C(C)C (stereo not given) showed a Percent Effect of -9.26%. CCn1nc(CC(C)C)cc1C(=O)NCCCOC was tested, and the Percent Effect was 11.5%. In the case of Cc1nc(N2CCN(C)CC2)ncc1C(=O)N1CCC(O)(CO)CC1, the Percent Effect is reported as 5.75%. CCO[C@H]1CO[C@@]2(CCCN(S(=O)(=O)c3ccccc3)C2)C1 was tested, and the Percent Effect was -21.7%. In the case of CCn1ccnc1CN(C)CC1CCCN1c1cccnn1 (stereo not given), the Percent Effect is reported as -26.1%. Work on COc1ccc(CN2C[C@@H](OCc3csc(C)n3)[C@H]3COC[C@H]32)cc1 yielded a Percent Effect of -12.3%. COc1cccc(OCc2cc(C(=O)NC[C@H]3CCCN3)n[nH]2)c1 was tested, and the Percent Effect was -1.49%. With CN(C)c1cc(C(=O)N2CCCN(Cc3cscn3)CC2)ccn1 the Percent Effect was -13.1%. COc1ccc(C)cc1CNCc1ccc(-n2nc(C)cc2C)nc1 was tested, and the Percent Effect was 26.6%. Cn1cnc2c1C(COCC1CCOCC1)CN(C1CCOCC1)C2 (stereo not given) gave a Percent Effect of -20.2%. NC(=O)c1ccc(OCC(=O)N2CCCC(n3cccn3)C2)cc1 (stereo not given) was tested, and the Percent Effect was 26%. For COCCN1CCN(CCCS(=O)(=O)c2ccccc2)CC1C (stereo not given), the Percent Effect was -5.54%. COc1ccc(CN2CCCC(Nc3cccc(F)c3)C2)cc1O (stereo not given) gave a Percent Effect of 5.84%. For O=C(NCc1ccccc1F)N1CCC(C2OCCO2)CC1, the Percent Effect was -12.8%. Cc1cc(NC(=O)NCC(C)N2CCc3ccccc32)no1 (stereo not given) was tested, and the Percent Effect was -1.83%. With O=C(c1ccc[nH]1)N1C[C@H]2CC[C@@H]1CN(c1ncccn1)C2 the Percent Effect was -5.71%. In the case of Cc1noc(C)c1CCC(=O)N1CCN(CCn2cncn2)CC1, the Percent Effect is reported as -7.17%. With CCN1CC(C(=O)NC(C)(C)CNC(=O)OC(C)(C)C)CC1=O (stereo not given) the Percent Effect was 15.4%. With COc1cc(CCC(C)O)c(OC)c2c1OCO2 (stereo not given) the Percent Effect was -10.2%. Compound CC(=O)Nc1nc(C(=O)N2CCCC2c2noc(C)n2)cs1 (stereo not given) has a Percent Effect of -22.5%. Work on COC[C@H]1CCC[C@]12CN(C(=O)NCc1ccccc1)CCO2 yielded a Percent Effect of -17.2%. With Cc1[nH]/c(=N\C(=O)c2csc(NCC(C)C)n2)sc1C the Percent Effect was 12%. With Cc1ccc(CN2CCC3(C2)C(=O)N(CC(C)C)c2ccccc23)s1 (stereo not given) the Percent Effect was -42.5%. Compound CN1CCN(C(=O)[C@H]2C[C@@H]3CCN(c4ncc(F)cn4)C[C@@H]3O2)CC1 has a Percent Effect of -18.9%. Compound Cc1cc(C2CCCN2CCCc2nc3ccccc3o2)on1 (stereo not given) has a Percent Effect of 28.6%. In the case of CC(C)(C)c1cc(CN2CC[C@@H](NC(=O)c3cccnc3)[C@H](O)C2)n[nH]1, the Percent Effect is reported as 14.9%. With COc1ccccc1OCc1cc(C(=O)N2CC(O)C2)n[nH]1 the Percent Effect was 1.76%. Work on Cc1cccc(C)c1OCCNC(=O)NC(C)c1nncn1C (stereo not given) yielded a Percent Effect of -46.4%. In the case of CC1CCCCN1C(=O)CN1CCN(c2ccc3nncn3n2)CC1 (stereo not given), the Percent Effect is reported as -8.03%. Cc1cc(C)n(CC2CCCN2CCc2ccncc2)n1 (stereo not given) was tested, and the Percent Effect was -7.41%. Cc1nc(C)n(C2CCCN(C(=O)c3cc4ccccc4n3C)C2)n1 (stereo not given) showed a Percent Effect of 15%. With Cn1cc(N2CCC3(CCN(S(=O)(=O)C4CC4)C3)C2=O)cn1 (stereo not given) the Percent Effect was -21.1%.
